Compound activity from PubChem BioAssay.
HEK cytotox: kills HEK 293 cells; HEK 293 viability, ATP luminescence (CellTiter-Glo), 48-72 h; Potency, µM (top dose mostly 115 µM), most hits filed as inhibitors; 94,000 tested, 6.6% active; note: nearly all actives have a fitted effect of over 60% in size
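Luminescence from cellular ATP, measured with CellTiter-Glo, indicates HEK 293 viability. Cells plated at 250 cells/well are treated with compound for 48 or 72 hr at 37 degree Celsius before reagent addition.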
3T3 cytotox: NIH 3T3 cell cytotoxicity; NIH 3T3 viability, CellTiter-Glo ATP luminescence, 48-72 h; Potency, µM (top dose mostly 96.7 µM), usual class: inhibitors; 94,000 tested, 4.3% active; AID 1345082; note: nearly all actives have a fitted effect of over 55% in size
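Viability of NIH 3T3 cells after 48 or 72 hr compound treatment at 37 °C was assessed by CellTiter-Glo, with luminescence imaged following a 10 min room-temperature step.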
NPR1 antag: human Npr1 receptor antagonism; P16066; HEK293 hNpr1 GloSensor cGMP, ANP-stimulated luminescence; Potency, µM (top dose mostly 46.3 µM), actives largely listed as inhibitors; 76,000 tested, 1.6% active; calls by dose curve; note: nearly all actives have a fitted effect of over 60% in size
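Compound pre-incubated 30 min at room temperature on GloSensor-loaded HEK293 cells stably carrying hNpr1 and the pGS-40F cGMP biosensor. Stimulation uses hNppA at 0.1 nM final; luminescence is taken at baseline and 20 min post-agonist.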
Luciferase inh: inhibitors of firefly (Photinus pyralis) luciferase; P08659; purified P. pyralis luciferase, luminescence, biochemical; 76,000 tested, 2.5% active; Potency, µM (doses to about 115 µM), most hits filed as inhibitors; AID 1347043; note: nearly all actives have a fitted effect of over 65% in size
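Biochemical qHTS: compound (6-point titration) added to 10uM D-luciferin plus 10uM ATP in Tris acetate pH 7.5 buffer with Mg, Tween-20 and BSA, then purified enzyme at 10nM; light output imaged.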
GPT2 inh: inhibitors of human GPT2 alanine aminotransferase; AID 1671188; Recombinant GPT2, coupled pyruvate oxidase/HRP Amplex Red fluorescence; 100,000 tested, 0.25% active; Potency, µM (titrated, usually from 57.7 µM), hits mostly inhibitors; Q8TD30; note: nearly all actives have a fitted effect of over 60% in size
Target sequence (Q8TD30 whole entry, looked up): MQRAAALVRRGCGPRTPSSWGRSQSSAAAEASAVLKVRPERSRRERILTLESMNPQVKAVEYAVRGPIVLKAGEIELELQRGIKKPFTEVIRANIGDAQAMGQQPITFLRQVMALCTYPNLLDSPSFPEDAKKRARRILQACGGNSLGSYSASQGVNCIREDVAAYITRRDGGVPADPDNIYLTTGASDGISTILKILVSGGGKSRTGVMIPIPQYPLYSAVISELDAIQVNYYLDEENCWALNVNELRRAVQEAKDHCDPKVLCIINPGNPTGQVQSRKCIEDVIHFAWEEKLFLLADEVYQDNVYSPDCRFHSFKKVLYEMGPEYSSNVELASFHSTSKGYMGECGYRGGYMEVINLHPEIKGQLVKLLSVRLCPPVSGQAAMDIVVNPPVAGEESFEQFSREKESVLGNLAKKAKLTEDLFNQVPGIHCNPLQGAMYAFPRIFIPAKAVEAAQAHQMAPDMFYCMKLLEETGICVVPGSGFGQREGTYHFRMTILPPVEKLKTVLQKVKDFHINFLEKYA
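Recombinant GPT2 (10ng/uL) with 250uM a-KG and 2mM L-alanine, 30 min at room temperature, in HEPES pH 7.5 buffer. Pyruvate detected by pyruvate oxidase/HRP/Amplex Red fluorescence after 30 min in the dark; AOA (50uM) as positive control.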
Each line names hits and unclear results; the compound was inactive in the other large screens. Compounds with a hit are over-represented: about 10% of the library has one in this group of screens. Unless noted, calls come from the whole dose curve; as a rule, active = well fitted curve in the direction sought with a large enough effect; inconclusive = small, poorly fitted or top-dose-only effect, or another doubt; inactive = no such curve, though single readings can be large; an effect the other way counts as inactive or inconclusive.

FC(F)(F)c1ccc(-c2noc([C@@H]3Cc4nc[nH]c4CN3CC3CCCCC3)n2)cc1	HEK cytotox 32µM, 3T3 cytotox 28µM, GPT2 inh inconclusive
COc1ccc(S(=O)(=O)NC[C@@H]2C=C(C)[C@H](CC(=O)N(C)Cc3cccnc3)C[C@H]2C(C)C)cc1	HEK cytotox inconclusive, 3T3 cytotox 10µM
CN1c2cc(C(=O)Nc3ccc(C#N)cc3)ccc2C(=O)N2CCCCC21 (centres undefined)	HEK cytotox inconclusive, 3T3 cytotox 35µM
O=C(NC1CCCN(Cc2ccc(-c3cncnc3)cc2)C1)c1ccccn1 (centres undefined)	HEK cytotox inconclusive (no result: NPR1 antag, Luciferase inh)
O=C(NCC1CCCCCC1)C1CCCN(c2nccc(Nc3ccccc3F)n2)C1 (centres undefined)	HEK cytotox 28µM, 3T3 cytotox inconclusive (no result: NPR1 antag, Luciferase inh)
O=C1NC2(CCN(Cc3ccsc3)CC2)COc2ccccc21	HEK cytotox 63µM, 3T3 cytotox inconclusive
O=C(CN1C(=O)C(c2ccccc2)=NC12CCCC2)Nc1ccc(C(F)(F)F)cc1	HEK cytotox 45µM, 3T3 cytotox inconclusive, NPR1 antag inconclusive
COc1ccc(-c2ccc3c(c2)C(=O)N2CC[C@H](NC(=O)c4cccs4)[C@H]2C(=O)N3)c(OC)c1	HEK cytotox inconclusive, Luciferase inh inconclusive
C[C@H]1CCCN1C(=O)c1nnc(COc2ccc(C#N)cc2)n1-c1ccccc1	3T3 cytotox 35µM
CC1Oc2ccc(NC(=O)c3ccc(Cl)cc3)cc2CN(C(C)C)C1=O (centres undefined)	HEK cytotox inconclusive, 3T3 cytotox 40µM, NPR1 antag inconclusive
CC1Oc2ccc(NC(=O)c3ccc(F)cc3)cc2CN(Cc2ccccc2F)C1=O (centres undefined)	HEK cytotox 45µM, 3T3 cytotox inconclusive
O=C(O)CCn1ncc2cc(OCC3CCN(C(=O)COc4ccccc4)CC3)ccc21	3T3 cytotox 28µM
CCc1nc2c(c(-c3ccc(Cl)cc3)n1)CCN(C(=O)c1ccccc1)CC2	HEK cytotox inconclusive
c1coc(CN2CC(Oc3ccc(-c4noc(-c5ccncc5)n4)cc3)C2)c1	HEK cytotox 18µM, 3T3 cytotox inconclusive, NPR1 antag 11µM, Luciferase inh 4µM
N#Cc1cccc(OCc2nnc(C(=O)N3CCC[C@@H]3c3nc4ccccc4[nH]3)n2-c2ccccc2)c1	3T3 cytotox inconclusive
Cc1ccccc1CNC(=O)C1CCN(C(=O)c2ncn3c2COC(c2ccccc2)C3)CC1 (centres undefined)	Luciferase inh 16µM
CC(=O)N1CCN(c2nc3c(s2)CC(C(=O)NCc2cc(F)cc(F)c2)CC3)CC1 (centres undefined)	HEK cytotox inconclusive
Cc1cc(=O)n(CC(=O)N2CCCC(C)(Cc3ccc4c(c3)OCO4)C2)nc1C (centres undefined)	HEK cytotox inconclusive
CC(C)(C)c1ccc(-c2cc(C[C@H]3CNCC[C@H]3CC(=O)N3CCC(Cc4ccccc4)CC3)no2)cc1	none
COc1ccc(-c2cnc([C@@H]3COCCN3Cc3ccccc3)[nH]2)cc1	HEK cytotox inconclusive, 3T3 cytotox inconclusive
Cc1ccc(C2NC(=O)N(CC(=O)Nc3cc(F)ccc3F)C3=C2C(=O)OC3)cc1 (centres undefined)	HEK cytotox inconclusive
CCCc1nc(C)cc(N2CCC(NCCc3ccc(Cl)cc3)CC2)n1	HEK cytotox 14µM, 3T3 cytotox inconclusive
O=C1Cc2c(-c3ccccc3Cl)n[nH]c2CN1CC1CCOCC1	3T3 cytotox 89µM
O=C1CC(c2noc(Cc3ccc(F)cc3)n2)CN1c1ccc(F)c(Cl)c1 (centres undefined)	HEK cytotox 22.4µM, 3T3 cytotox 17.8µM
Cc1cc(Cl)ccc1S(=O)(=O)N1CCC(Oc2ccc(C(N)=O)cn2)CC1	HEK cytotox 25µM, 3T3 cytotox inconclusive, NPR1 antag inconclusive
Cc1nc(CN2Cc3nc(-c4ccc5c(c4)OCO5)ccc3OCC2=O)cs1	HEK cytotox inconclusive, 3T3 cytotox inconclusive
COc1ccc(-c2cc(N3CCC(NC(=O)c4cccc(OC(F)(F)F)c4)C3)n[nH]2)cc1 (centres undefined)	HEK cytotox 40µM, 3T3 cytotox inconclusive
CCCCn1c(=O)c(C(=O)NCc2ccccc2)nc2cccnc21	HEK cytotox inconclusive, 3T3 cytotox inconclusive (no result: NPR1 antag, Luciferase inh)
Cc1noc(-c2ccc3c(c2)OCO3)c1C(=O)N1CCC(Cc2ccc(F)cc2)CC1	HEK cytotox 28.2µM, 3T3 cytotox 35.5µM, NPR1 antag inconclusive
O=C(c1ccnc(-c2ccccc2-c2ccccc2)c1)N1CCCC1	HEK cytotox inconclusive, 3T3 cytotox 35µM
CC1(C)C=Cc2c(ccc3c2N=C2C(C)(C)[C@@H]4C[C@]56CCCN5C(=O)[C@@]4(C[C@]23O)NC6=O)O1	none (no result: HEK cytotox, 3T3 cytotox, NPR1 antag, Luciferase inh)
CCCCNc1nc2c(s1)C[C@]1(C)CC[C@@H]3[C@H](OC(=O)[C@H]3C)[C@H]1[C@@H]2C	HEK cytotox inconclusive, 3T3 cytotox inconclusive, NPR1 antag 18µM, Luciferase inh inconclusive, GPT2 inh inconclusive
COC(=O)CNC(=O)c1ccc2oc(-c3ccncc3)nc2c1	none (no result: NPR1 antag, Luciferase inh)
CCOc1ccccc1C(=O)N1CCN(C(=O)c2nnn3c2COC(c2ccc(Cl)cc2)C3)CC1 (centres undefined)	HEK cytotox 31.6µM, 3T3 cytotox inconclusive, NPR1 antag inconclusive
O=S1(=O)NC2(CCCN(CCc3ccccc3)C2)COc2ccccc21 (centres undefined)	none (no result: NPR1 antag, Luciferase inh)
O=C([C@@H]1C[C@H](F)CN1C(=O)C1(c2ccccc2)CC1)N1CCCCC1	none (no result: NPR1 antag, Luciferase inh)
COc1ccccc1CN1Cc2cc(NC(=O)c3ccc(Cl)cc3)ccc2OC(C)C1=O (centres undefined)	HEK cytotox 25µM, 3T3 cytotox inconclusive
N#Cc1ccccc1CN1CCCCC1c1nc(CCOCC2CCCC2)no1 (centres undefined)	HEK cytotox inconclusive, 3T3 cytotox inconclusive
COc1ccc(C(=O)NC2CCN(c3ccc4nnc(C)n4n3)C2)cc1 (centres undefined)	3T3 cytotox inconclusive (no result: NPR1 antag, Luciferase inh, GPT2 inh)
COc1ccc(-c2nc(C(C)C)nc3c2CCN(C(=O)Nc2ccccc2)CC3)cc1	HEK cytotox inconclusive, 3T3 cytotox inconclusive
COc1ccc2[nH]c3c(c2c1)CCNC31CCN(Cc2ccc(F)cc2F)CC1	HEK cytotox inconclusive, 3T3 cytotox inconclusive
O=C(NC1CCN(c2nc3ncccc3o2)C1)c1ccccc1 (centres undefined)	none (no result: NPR1 antag, Luciferase inh)
COC(=O)c1cccc(C(=O)NC2CCCN(CCCc3ccccc3)C2)c1 (centres undefined)	HEK cytotox inconclusive, 3T3 cytotox inconclusive
CN(Cc1cccc(CCN)c1)Cc1cccc2ncccc12	HEK cytotox 45µM, 3T3 cytotox inconclusive
COc1ccc(-c2ccccc2C(=O)NC2CCC2)nn1	none (no result: NPR1 antag, Luciferase inh, GPT2 inh)
CNC(=O)c1cc(C)nc2onc(C3CCN(C(=O)COC)C3)c12 (centres undefined)	none (no result: NPR1 antag, Luciferase inh, GPT2 inh)
O=C(c1ccco1)N1CCN(C2CCC3(CCNCC3)CC2)CC1	none
Cc1nn(-c2ccccc2)c2c1C(C)N(C1CN(C(=O)NC3CCCC3)C1)C2=O (centres undefined)	HEK cytotox inconclusive, 3T3 cytotox 28µM (no result: NPR1 antag, Luciferase inh, GPT2 inh)
